# Source: PubChem BioAssay (NCATS)
# Where “and” joins values, the source holds several entries; their conditions need not be identical. Equal entries are not always repeated. Inconclusive results are not listed. Where a structure was tested more than once in an assay, its records may differ in their call. For some assays here: Potency and affinity values are given separately. Calls of active or inactive are those of the source.
# Assays:
# [1] = qHTS profiling of the MIPE4 collection as inhibitors of Plasmodium falciparum (3D7) proliferation (AID 743344);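 also: scaled between DMSO vehicle wells and 0.29 µM artemisinin as full inhibition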; conditions: P. falciparum 3D7 in erythrocytes, SYBR Green DNA fluorescence, 72 h; at 28.5 µM unless noted
# Procedure, shortened: (§1)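 Erythrocytes infected with P. falciparum (0.3% parasitemia, 2.5% hematocrit) incubated with compounds 72 h at 37 C, 5% CO2. Lysis with saponin/Triton buffer containing SYBR Green I, overnight at room temperature in the dark; DNA fluorescence (485/535 nm) normalised to 0.29 uM artemisinin and DMSO.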
# [2] = qHTS profiling of the MIPE4 collection as inhibitors of Plasmodium falciparum (DD2) proliferation (Rep 2) (AID 743346); conditions: P. falciparum Dd2 in erythrocytes, SYBR Green DNA, 72 h; at 28.5 µM unless noted
# Procedure, shortened: as §1
# [3] = qHTS profiling of the MIPE4 collection as inhibitors of Plasmodium falciparum (HB3) proliferation (AID 743347);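 also: plate controls were DMSO vehicle wells for no effect and artemisinin wells for full effect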; conditions: P. falciparum HB3 in erythrocytes, SYBR Green DNA, 72 h; at 28.5 µM unless noted
# Procedure, shortened: as §1
# [4] = Ebola virus entry assay, green fluorescence channel
# [5] = Ebola virus entry assay, blue channel fluorescence
# [6] = qHTS assay for cell viability of the p53RE-bla HCT-116 cell line (AID 743292; active = well fitted curve in the direction sought with a large enough effect; an effect the other way counts as inactive or inconclusive; also: nearly all actives have a fitted effect of over 55% in size; also: potency is read from the fitted curve at half-maximal effect); conditions: p53RE-bla HCT-116 viability, ATP luminescence, 16 h; series mostly up to 95 µM
# Procedure, shortened: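 After plating at 4,000 cells per well and a 5 h rest at 37 C, HCT-116 cells carrying p53RE-bla received test chemicals in DMSO. Sixteen hours later at 37 C, CellTiter-Glo was added and luminescence recorded following 30 min at room temperature.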
# [7] = qHTS profiling of the MIPE4 collection as inhibitors of Plasmodium falciparum (DD2) proliferation (AID 743345); conditions: P. falciparum Dd2 in erythrocytes, SYBR Green DNA, 72 h; at 28.5 µM unless noted
# Procedure, shortened: as §1
# [8] = qHTS profiling for inhibitors of Plasmodium falciparum (3D7) proliferation (AID 743322);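 also: infected erythrocytes exposed to compound for 72 h before lysis; 100% = DMSO vehicle wells and 0% = 0.29 µM artemisinin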; conditions: P. falciparum 3D7 proliferation; at 28.7 µM (top of the series)
# Procedure, shortened: as §1
# [9] = qHTS profiling for inhibitors of Plasmodium falciparum (DD2) proliferation (AID 743323); conditions: lower = more inhibition; at 28.7 µM (top of the series)
# Procedure, shortened: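 Parasite proliferation measured via DNA-dye fluorescence, as uninfected erythrocytes lack DNA. Cultures at 0.3% parasitemia and 2.5% hematocrit incubated 72 h with compound; signal scaled between vehicle and 0.29 uM artemisinin wells.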
# [10] = qHTS profiling for inhibitors of Plasmodium falciparum (HB3) proliferation (AID 743324; active = well fitted curve in the direction sought with a large enough effect; an effect the other way counts as inactive or inconclusive;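 also: 100% = DMSO vehicle wells and 0% = artemisinin-treated control wells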); conditions: Plasmodium falciparum HB3 blood-stage proliferation; at 28.7 µM (top of the series)
# Procedure, shortened: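 P. falciparum HB3 grown in erythrocytes (0.3% parasitemia, 2.5% hematocrit final) with compound for 72 h at 37 C, 5% CO2. Parasite DNA detected by SYBR Green after saponin/triton lysis overnight; normalized to 0.29 uM artemisinin and DMSO.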
# For efficacy in this document: 0% is about no effect.
smiles,measurement,setting,value
Cc1ccnc2c1NC(=O)c1cccnc1N2C1CC1,"parasite growth, % of DMSO control",[1],358%
same,"parasite growth, % of control (lower = inhibition)",[2],83.7%
same,"growth, % of control",[3],600%
same,efficacy,[4],25.7% (inactive)
same,outcome,[5],inactive
O=P1(NCCCl)OCCCN1CCCl (configuration not stated),"parasite growth, % of DMSO control",[1],62.8%
same,"parasite growth, % of control (lower = inhibition)",[2],110%
same,"growth, % of control",[3],107%
same,efficacy,[4],14.4% (inactive)
same,outcome,[5],inactive
Cc1nc2n(c(=O)c1CCN1CCC(c3noc4cc(F)ccc34)CC1)CCCC2,"parasite growth, % of DMSO control",[1],38.3%
same,"parasite growth, % of control (lower = inhibition)",[2],48.7%
same,"growth, % of control",[3],60.5%
same,efficacy,[4],54.5% (inactive)
same,outcome,[5],inactive
CC(C)C(=O)Nc1ccc([N+](=O)[O-])c(C(F)(F)F)c1,"parasite growth, % of DMSO control",[1],93%
same,"parasite growth, % of control (lower = inhibition)",[2],69.2%
same,"growth, % of control",[3],88.5%
same,efficacy,[4],-18.2% (inactive)
same,outcome,[5],inactive
Nc1nc(F)nc2c1ncn2[C@@H]1O[C@H](CO)[C@@H](O)[C@@H]1O,"parasite growth, % of DMSO control",[1],31%
same,"growth, % of control",[3],81.8%
same,efficacy,[4],16.7% (inactive)
same,outcome,[5],inactive
O=c1[nH]cc(F)c(=O)[nH]1,"parasite growth, % of DMSO control",[1],42.1%
same,"parasite growth, % of control (lower = inhibition)",[2],44.8%
same,"growth, % of control",[3],85.2%
same,efficacy,[4],26.1% (inactive)
same,outcome,[5],inactive
CCn1cc(C(=O)O)c(=O)c2cc(F)c(N3CCNCC3)cc21,"parasite growth, % of DMSO control",[1],48%
same,"parasite growth, % of control (lower = inhibition)",[2],42.3%
same,"growth, % of control",[3],82.1%
same,efficacy,[4],-31.6% (inactive)
same,outcome,[5],inactive
OCCOc1ccccc1,Potency,[6],inactive
same,efficacy,[4],-12.5% (inactive)
NCC1(CC(=O)O)CCCCC1,"parasite growth, % of DMSO control",[1],58.3%
same,"parasite growth, % of control (lower = inhibition)",[2],75.9%
same,"growth, % of control",[3],94.9%
same,efficacy,[4],-9.69% (inactive)
same,outcome,[5],inactive
COc1ccc(C(CN(C)C)C2(O)CCCCC2)cc1 (configuration not stated),"parasite growth, % of DMSO control",[1],21.1%
same,"parasite growth, % of control (lower = inhibition)",[2],42.9%
same,"growth, % of control",[3],60.2%
same,efficacy,[4],55.6% (inactive)
same,outcome,[5],inactive
CO[C@]12CC[C@@]3(C[C@@H]1[C@](C)(O)C(C)(C)C)[C@@H]1Cc4ccc(O)c5c4[C@@]3(CCN1CC1CC1)[C@H]2O5,"parasite growth, % of DMSO control",[1],5.19% [at 57.2 µM]
same,"parasite growth remaining, % of DMSO control (lower = more inhibition)",[7],6.03% [at 57.2 µM]
same,"parasite growth, % of control (lower = inhibition)",[2],19.3% [at 57.2 µM]
same,"growth, % of control",[3],7.07% [at 57.2 µM]
same,efficacy,[4],-151% (inactive)
same,outcome,[5],inactive
COC1=CC(=O)C[C@@H](C)[C@]12Oc1c(Cl)c(OC)cc(OC)c1C2=O,efficacy,[4],30% (inactive)
same,outcome,[5],inactive
CC(C)(C)CC(C)(C)c1ccc(O)cc1,Potency,[6],inactive
same,efficacy,[4],-38.7% (inactive)
O=C(O)C1(C(=O)O)CCC1.[NH2-].[NH2-].[Pt+2],efficacy,[4],-21.2% (inactive)
same,outcome,[5],inactive
Cc1cc2c(s1)Nc1ccccc1N=C2N1CCN(C)CC1,"parasite growth, % of DMSO control",[1],97.1%
same,"parasite growth, % of control (lower = inhibition)",[2],49.7%
same,"growth, % of control",[3],101%
same,efficacy,[4],36% (inactive)
same,outcome,[5],inactive
CN1CCN(C(=O)O[C@H]2c3nccnc3C(=O)N2c2ccc(Cl)cn2)CC1,"parasite growth, % of DMSO control",[1],95.4%
same,"parasite growth, % of control (lower = inhibition)",[2],86.8%
same,"growth, % of control",[3],97.2%
same,efficacy,[4],27.7% (inactive)
same,outcome,[5],inactive
C#CCN(C)[C@H](C)Cc1ccccc1,"parasite growth, % of DMSO control",[1],92.5%
same,"parasite growth remaining, % of DMSO control (lower = more inhibition)",[7],97.8%
same,"parasite growth, % of control (lower = inhibition)",[2],124%
same,"growth, % of control",[3],95.7%
same,efficacy,[4],21.9% (inactive)
same,outcome,[5],inactive
CCCC(C)(COC(N)=O)COC(=O)NC(C)C (configuration not stated),Potency,[6],inactive
same,"parasite growth, % of DMSO control",[1],93%
same,"parasite growth, % of control (lower = inhibition)",[2],119%
same,"growth, % of control",[3],100%
same,efficacy,[4],22.1% (inactive)
same,outcome,[5],inactive
CC1Cc2ccccc2N1NC(=O)c1ccc(Cl)c(S(N)(=O)=O)c1 (configuration not stated),"parasite growth, % of DMSO control",[1],83.7%
same,"parasite growth, % of control (lower = inhibition)",[2],84.2%
same,efficacy,[4],11.5% (inactive)
same,outcome,[5],inactive
O=C1CC[C@@]2(O)[C@H]3Cc4ccc(O)c5c4[C@@]2(CCN3CC2CC2)[C@H]1O5,"parasite growth, % of DMSO control",[1],94.1%
same,"parasite growth, % of control (lower = inhibition)",[2],64.4%
same,"growth, % of control",[3],83.3%
same,efficacy,[4],-27.7% (inactive)
same,outcome,[5],inactive
O=C(OC1C[C@H]2CC[C@@H](C1)[N+]21CCCC1)C(O)(c1ccccc1)c1ccccc1 (some centres not stated),"parasite growth, % of DMSO control",[1],32.2%
same,"parasite growth, % of control (lower = inhibition)",[2],30.4%
same,efficacy,[4],12.9% (inactive)
same,outcome,[5],inactive
COc1ccc(C(=O)c2c(C)n(CCN3CCOCC3)c3ccccc23)cc1,remaining parasite growth % (stronger effect = lower value),[8],111%
same,"activity, percent of control",[9],102%
same,"remaining proliferation (% of control), lower = more inhibition",[10],94.6%
same,"parasite growth, % of DMSO control",[1],90.6%
same,"parasite growth, % of control (lower = inhibition)",[2],66.9%
same,"growth, % of control",[3],93.4%
same,efficacy,[4],-40.9% (inactive)
O=c1[nH]c2ccccc2n1CCCN1CCC(n2c(=O)[nH]c3cc(Cl)ccc32)CC1,"parasite growth, % of DMSO control",[1],26.8%
same,"parasite growth, % of control (lower = inhibition)",[2],31.2%
same,"growth, % of control",[3],14%
same,efficacy,[4],125% (inactive)
CCCCC/C=C\C/C=C\C/C=C\C/C=C\CCCC(=O)NC1CC1,remaining parasite growth % (stronger effect = lower value),[8],6.79%
same,"activity, percent of control",[9],5.26%
same,"remaining proliferation (% of control), lower = more inhibition",[10],3.08%
Oc1ccccc1-c1ccccc1,Potency,[6],inactive and 708 µM (active)
same,efficacy,[4],11.7% (inactive)
CNCC(O)c1ccc(O)cc1 (configuration not stated),Potency,[6],inactive
same,"parasite growth, % of DMSO control",[1],81.9%
same,"parasite growth, % of control (lower = inhibition)",[2],71%
same,"growth, % of control",[3],53.7%
same,efficacy,[4],-23.3% (inactive)
C[C@@H]1O[C@@H](O[C@H]2C[C@@H](O)[C@]3(CO)[C@H]4[C@H](O)C[C@]5(C)[C@@H](C6=CC(=O)OC6)CC[C@]5(O)[C@@H]4CC[C@]3(O)C2)[C@H](O)[C@H](O)[C@H]1O,"parasite growth, % of DMSO control",[1],81.9%
same,"parasite growth remaining, % of DMSO control (lower = more inhibition)",[7],95.7%
same,"parasite growth, % of control (lower = inhibition)",[2],124%
same,"growth, % of control",[3],101%
same,efficacy,[4],-93.6% (inactive)
Cn1c(CCCC(=O)O)nc2cc(N(CCCl)CCCl)ccc21,remaining parasite growth % (stronger effect = lower value),[8],92.7%
same,"activity, percent of control",[9],105%
same,"parasite growth, % of DMSO control",[1],97.1%
same,"parasite growth, % of control (lower = inhibition)",[2],85.2%
same,"growth, % of control",[3],104%
CN(C)CCN(C)CCc1ccc(Cl)c(Cl)c1,remaining parasite growth % (stronger effect = lower value),[8],55.4%
same,"activity, percent of control",[9],25%
same,"remaining proliferation (% of control), lower = more inhibition",[10],36.8%
same,"parasite growth, % of DMSO control",[1],50%
same,"parasite growth remaining, % of DMSO control (lower = more inhibition)",[7],32%
same,"parasite growth, % of control (lower = inhibition)",[2],18.2%
same,"growth, % of control",[3],72.7%
CC(O)(CS(=O)(=O)c1ccc(F)cc1)C(=O)Nc1ccc(C#N)c(C(F)(F)F)c1 (configuration not stated),remaining parasite growth % (stronger effect = lower value),[8],91.3%
same,"activity, percent of control",[9],89.3%
same,"remaining proliferation (% of control), lower = more inhibition",[10],70.9%
same,"parasite growth, % of DMSO control",[1],61.4%
same,"parasite growth, % of control (lower = inhibition)",[2],64.8%
same,"growth, % of control",[3],81.9%
